Source: paper PMC5540273 (PLoS ONE, 2017)

Assays:
Conditions in all cases: concentration: 1 μM, replicates: in singlicate; n = 1
PRKCI = test system: PRKCI
PRKCQ = test system: PRKCQ
PRKD1 = test system: PRKD1
PRKD2 = test system: PRKD2
PRKD3 = test system: PRKD3
PRKG1 = test system: PRKG1
PRKG2 = test system: PRKG2
PRKR = test system: T1, PRKR
T1 construct: gene EIF2AK2

PRKX = test system: PRKX
PRP4 = test system: PRP4
PYK2 = test system: T2, PYK2
T2 construct: gene PTK2B

QSK = test system: QSK
RAF1 = test system: RAF1
RET = test system: RET
RIOK1 = test system: RIOK1
RIOK2 = test system: RIOK2
RIOK3 = test system: RIOK3
RIPK1 = test system: RIPK1
RIPK2 = test system: RIPK2
RIPK4 = test system: RIPK4
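Note: KINOMEscan kinase panel screen.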

SMILES | %Inh (PRKCI) [%] | %Inh (PRKCQ) [%] | %Inh (PRKD1) [%] | %Inh (PRKD2) [%] | %Inh (PRKD3) [%] | %Inh (PRKG1) [%] | %Inh (PRKG2) [%] | %Inh (PRKR) [%] | %Inh (PRKX) [%] | %Inh (PRP4) [%] | %Inh (PYK2) [%] | %Inh (QSK) [%] | %Inh (RAF1) [%] | %Inh (RET) [%] | %Inh (RIOK1) [%] | %Inh (RIOK2) [%] | %Inh (RIOK3) [%] | %Inh (RIPK1) [%] | %Inh (RIPK2) [%] | %Inh (RIPK4) [%]
CN(C(=O)c1ccc(-c2cc(-c3c[nH]nc3-c3ccccn3)ccn2)cc1)C1CCOCC1 [GW810083] | 18 | 0 | 10 | 0 | 0 | 0 | 10 | 0 | 0 | 0 | 0 | 0 | 0 | 17 | 54 | 0 | 33 | 0 | 0 | 69
O=C(c1ccc(-c2cc(-c3c[nH]nc3-c3ccccn3)ccn2)cc1)N1CCOCC1 [GW812171] | 15 | 0 | 0 | 17 | 0 | 10 | 0 | 20 | 0 | 0 | 0 | 0 | 9 | 0 | 8 | 0 | 7 | 0 | 1 | 2
CN1c2ccc(CNc3ccc(F)cc3)cc2-c2c(cnn2C)S1(=O)=O | 0 | 12 | 17 | 0 | 0 | 0 | 0 | 0 | 0 | 11 | 0 | 20 | 0 | 0 | 18 | 0 | 14 | 0 | 2 | 5
NS(=O)(=O)CCc1cccc(Nc2nccc(-c3c(-c4cccc(NC(=O)c5c(F)cccc5F)c4)nn4ccccc34)n2)c1 [GSK336735] | 11 | 55 | 40 | 12 | 56 | 2 | 0 | 0 | 13 | 18 | 29 | 0 | 92.8 | 99.9 | 38 | 17 | 26 | 10 | 97.9 | 4
CCc1ccnc(/C=C/c2n[nH]c3cc(Sc4ccccc4C(=O)NC)ccc23)c1 | 1 | 0 | 0 | 15 | 0 | 0 | 0 | 0 | 29 | 0 | 0 | 0 | 0 | 83 | 0 | 0 | 0 | 0 | 43 | 0
CCn1cnc2c(N)ncnc21 [GW345098] | 13 | 0 | 9 | 0 | 23 | 13 | 0 | 0 | 0 | 1 | 8 | 13 | 3 | 0 | 30 | 6 | 8 | 11 | 1 | 6
COc1cc2c(cc1OC[C@@H](O)CO)ncc1c3ccc(C#N)cc3[nH]c21 | 0 | 0 | 0 | 0 | 0 | 0 | 0 | 0 | 0 | 9 | 0 | 8 | 21 | 52 | 65 | 0 | 76 | 0 | 0 | 0
Cc1cccc(-c2nc(-c3ccc(S(C)(=O)=O)cc3)sc2-c2ccncc2)c1 | 0 | 9 | 0 | 0 | 0 | 0 | 0 | 2 | 1 | 6 | 2 | 8 | 25 | 14 | 19 | 27 | 0 | 0 | 59 | 0
NS(=O)(=O)c1cccc(-c2ccc3nccc(-c4cccc(S(N)(=O)=O)c4)c3c2)c1 [GW867253] | 0 | 0 | 0 | 0 | 0 | 28 | 0 | 4 | 0 | 0 | 12 | 13 | 0 | 0 | 0 | 0 | 0 | 0 | 3 | 0
